An excerpt weighted towards active compounds, which were near 4.7% of everything screened.
ALR inh: human ALR oxidase inhibition via reduced H2O2. P55789. purified ALR, DTT oxidation, H2O2 HRP-luminol luminescence. inhibition, % (no concentration beside the values). 3.8% of 290,000 active;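 active = mean replicate inhibition above about 79%, with every replicate also reaching it, limit read from the data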
Target sequence (P55789 whole entry, looked up): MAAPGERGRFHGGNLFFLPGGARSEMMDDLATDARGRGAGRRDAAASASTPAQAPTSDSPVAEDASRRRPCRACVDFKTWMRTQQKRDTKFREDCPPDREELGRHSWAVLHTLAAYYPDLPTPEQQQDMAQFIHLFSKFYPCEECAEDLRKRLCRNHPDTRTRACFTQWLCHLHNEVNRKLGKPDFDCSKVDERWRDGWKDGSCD
SUMO HTRF inh: blocks human SUMOylation mediated by UBC9. P63279. HTRF SUMOylation assay, SAE1/SAE2 + UBC9, in vitro. inhibition, % at 35 µM. 0.36% of 290,000 active. AID 2006; in the data active = inhibition above about 50%, passing the limit was not always enough
Target sequence (P63279 whole entry, looked up): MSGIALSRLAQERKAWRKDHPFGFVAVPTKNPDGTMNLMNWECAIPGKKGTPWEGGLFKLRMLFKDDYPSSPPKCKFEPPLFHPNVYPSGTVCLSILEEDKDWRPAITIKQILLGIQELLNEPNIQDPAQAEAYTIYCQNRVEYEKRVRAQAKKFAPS
Efflux pump inh: inhibitors of Candida antifungal efflux pumps expressed in yeast | S. cerevisiae Candida pump triplex, Nile Red efflux | inhibition, % at 10 µM | 0.44% of 330,000 active;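 active = plate passing quality check with inhibition over a set limit, or well fluorescence over plate mean plus 4 SD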;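 also: Nile Red retained in pooled yeast measured as flow cytometry median fluorescence; 0% = buffer negative control and 100% = Enniatin B positive control; higher means more Nile Red kept so more efflux inhibition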
PABP FP inh: PABP-poly(A) binding inhibition | P11940 | PABP-poly(A) RNA binding, fluorescence polarization | inhibition, % at 35 µM | 1% of 290,000 active | AID 2014;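 also: calls also rest on retests at 20 µM and on dose response follow-up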
eIF4H inh: inhibitors of RNA binding by human eIF4H | inhibition, % at 35 µM | Q15056 | 0.94% of 290,000 active | AID 2012 | eIF4H fluorescence polarization binding assay;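 also: calls also rest on retests at 20 µM and on dose response follow-up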
PABP1 MLLE inh: inhibitors of microRNA-mediated deadenylation, human PABP1 MLLE binding; P11940; GST-MLLE / FITC-PAM2 fluorescence polarization; inhibition, % at 20 µM; 0.36% of 360,000 active; AID 588489; in the data active = inhibition above about 35%, passing the limit was not always enough;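 also: plate controls were DMSO wells with GST-MLLE for no effect and wells lacking GST-MLLE protein for full effect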
Active calls of the source: *. Unless noted, no rule for the calls is given here.

Results for CC1(C)CC(=O)N(CC(=O)NCc2ccccc2)c2ccccc2S1(=O)=O ?
SUMO HTRF inh: -15.0; Efflux pump inh: -0.2; PABP FP inh: 6.9; eIF4H inh: -9.6; PABP1 MLLE inh: -6.1

How did CCC(C(=O)OCC(=O)NC(=O)c1ccccc1OC)c1ccccc1 (stereo unspecified) do in these assays?
ALR inh: -3.6; Efflux pump inh: -0.1; PABP1 MLLE inh: 7.2

What do the screens show for `CNc1ncnc2c1ncn2-c1ccccc1`?
PABP1 MLLE inh: 2.9

How did CN(C)S(=O)(=O)c1ccc(Cl)c(NC(=O)COC(=O)/C=C/c2ccco2)c1 do in these assays?
ALR inh: 1.6; SUMO HTRF inh: 13.0; Efflux pump inh: 0.1; PABP FP inh: 71.6*; eIF4H inh: 10.3; PABP1 MLLE inh: -28.1

How did CCN1CCN(c2c(/C=C3\SC(=S)N(Cc4ccco4)C3=O)c(C)c(C#N)c(=O)n2C)CC1 do in these assays?
ALR inh: 2.9; SUMO HTRF inh: 23.9; Efflux pump inh: 0.2; PABP FP inh: 53.3*; eIF4H inh: inconclusive; PABP1 MLLE inh: -92.8

What do the screens show for `N#C/C(=C\c1ccc(C(=O)O)cc1)c1nc2sc3c(c2c(=O)[nH]1)CCCC3`?
SUMO HTRF inh: 59.5*; PABP FP inh: inconclusive; eIF4H inh: inconclusive; PABP1 MLLE inh: -91.9

Results for Cc1ccc(N(C(=O)Nc2ccccc2)C2=NCCC2)cc1 ?
ALR inh: -10.3; SUMO HTRF inh: -5.3; Efflux pump inh: -0.1; PABP FP inh: 54.1*; eIF4H inh: 88.3*; PABP1 MLLE inh: 10.0

What do the screens show for `N#Cc1cnn2c(-c3ccccc3)ccnc12`?
ALR inh: -4.5; SUMO HTRF inh: 50.3*; Efflux pump inh: 0.1; PABP FP inh: -3.3; eIF4H inh: 10.8; PABP1 MLLE inh: 0.9

Results for CCOc1ccc(NC(=O)CSc2nc(NS(=O)(=O)c3ccc(C)cc3)cc(=O)[nH]2)cc1 ?
SUMO HTRF inh: -23.3; PABP FP inh: -4.6; eIF4H inh: -11.7; PABP1 MLLE inh: 6.2

What do the screens show for `COc1ccc2nc(C)cc(SCC(=O)N/N=C/c3cccc4ccccc34)c2c1`?
ALR inh: -0.1; SUMO HTRF inh: -3.2; Efflux pump inh: 0.3; PABP FP inh: 10.9; eIF4H inh: -4.1; PABP1 MLLE inh: -4.9

How did Cc1nc2ccc(S(=O)(=O)NC(C(=O)NCc3ccco3)C(C)C)cc2s1 (stereo unspecified) do in these assays?
ALR inh: 23.0; SUMO HTRF inh: -3.2; Efflux pump inh: -0.1; PABP FP inh: 1.2; eIF4H inh: -4.6; PABP1 MLLE inh: 1.3

How did Cc1c(C(=O)N2CCC(C)CC2)oc2ccc3c(c12)C(O)CC1(CCCCC1)O3 (stereo unspecified) do in these assays?
ALR inh: -2.1; SUMO HTRF inh: 11.1; Efflux pump inh: 0.1; PABP FP inh: 8.6; eIF4H inh: -11.8; PABP1 MLLE inh: -4.2

Results for Cc1cccc(-n2ccnc2CN2CCC(CO)(Cc3ccccc3)CC2)c1 ?
ALR inh: 6.8; SUMO HTRF inh: -7.7; Efflux pump inh: 0.3; PABP FP inh: 13.2; eIF4H inh: 1.0; PABP1 MLLE inh: -3.6

Results for COc1cc(/C=C/C(=O)O)cc(S(=O)(=O)Nc2ccccc2C(=O)NCc2ccco2)c1OC ?
ALR inh: -4.6; Efflux pump inh: -0.1; PABP1 MLLE inh: -4.4

How did Cc1cc2cc(C(c3nnnn3Cc3ccco3)N3CCc4ccccc4C3)c(=O)[nH]c2cc1C (stereo unspecified) do in these assays?
ALR inh: 36.5; SUMO HTRF inh: 28.9; Efflux pump inh: 0.1; PABP FP inh: 85.1*; eIF4H inh: 62.7*; PABP1 MLLE inh: 1.4

How did Cc1ccc(-c2nc3ncccn3c2Nc2ccc3c(c2)OCO3)o1 do in these assays?
ALR inh: 98.8*; SUMO HTRF inh: 31.9; Efflux pump inh: -0.1; PABP FP inh: 0.8; eIF4H inh: 92.4; PABP1 MLLE inh: 15.5

What do the screens show for `CCCCC(CC)CNC(=O)C(Cc1ccccc1)NS(=O)(=O)c1ccc2c(c1)CCC(=O)N2` (stereo unspecified)?
SUMO HTRF inh: -21.6; Efflux pump inh: 0.2; PABP FP inh: -6.4; eIF4H inh: -0.7; PABP1 MLLE inh: -1.8

What do the screens show for `C[C@H](NS(=O)(=O)c1ccc2c(c1)OCCCO2)C(=O)N1CCN(Cc2ccccc2)CC1`?
PABP1 MLLE inh: 13.7

Results for CN1CCC(N(C)S(=O)(=O)c2ccc(NC(=O)COc3ccc(F)cc3Cl)cc2)CC1 ?
ALR inh: -2.2; SUMO HTRF inh: 7.1; Efflux pump inh: -0.1; PABP FP inh: 77.7*; eIF4H inh: 2.8; PABP1 MLLE inh: -91.0

What do the screens show for `COc1ccc(-c2nc(CS(=O)(=O)CC(=O)NCc3cccc(F)c3)c(C)o2)cc1`?
ALR inh: 97.1*; SUMO HTRF inh: 3.4; Efflux pump inh: 0.0; PABP FP inh: 7.5; eIF4H inh: 20.9; PABP1 MLLE inh: 7.4

How did CCOC(=O)C1=CN(CC)S(=O)(=O)NC1c1ccc2ccccc2c1 (stereo unspecified) do in these assays?
Efflux pump inh: -0.3; PABP1 MLLE inh: 0.6

What do the screens show for `COC(=O)c1cc(NC(=S)Nc2cc(Cl)cc(Cl)c2)cc(C(=O)OC)c1`?
ALR inh: 1.5; SUMO HTRF inh: 7.9; Efflux pump inh: -0.1; PABP FP inh: 1.0; eIF4H inh: -0.8; PABP1 MLLE inh: 36.3*

What do the screens show for `Cc1cccc(NC(=O)CSc2nc(C)c(Cc3ccccc3)c(=O)[nH]2)c1`?
ALR inh: -2.8; SUMO HTRF inh: 6.5; Efflux pump inh: 0.1; PABP FP inh: -6.3; eIF4H inh: -2.2; PABP1 MLLE inh: 3.3

What do the screens show for `O=c1c2ccccc2ncn1CCCSc1ccccc1`?
ALR inh: -32.3; SUMO HTRF inh: 33.9; Efflux pump inh: 0.0; PABP FP inh: 86.9*; eIF4H inh: 105.8*; PABP1 MLLE inh: -2.1

Results for COc1ccc(C(=O)Nc2ccccc2N2CCCC2)cc1 ?
ALR inh: 93.6*; SUMO HTRF inh: 3.8; Efflux pump inh: 0.3; PABP FP inh: 1.8; eIF4H inh: -1.5; PABP1 MLLE inh: 14.1

How did O=C(O)/C=C\C(=O)Nc1ccc(N2CCN(c3cccc(Cl)c3)CC2)cc1 do in these assays?
ALR inh: 98.5*; SUMO HTRF inh: 9.3; Efflux pump inh: -0.1; PABP FP inh: -3.5; eIF4H inh: 4.3; PABP1 MLLE inh: -5.4

How did CCCSc1cc(NCCOC(C)=O)c([N+](=O)[O-])c2nonc12 do in these assays?
ALR inh: -16.3; SUMO HTRF inh: 26.9; Efflux pump inh: -0.1; PABP FP inh: 4.3; eIF4H inh: 95.4; PABP1 MLLE inh: 7.9

How did O=C(CSc1ccc(Cl)cc1)N1CCN(c2ncc(C(F)(F)F)cc2Cl)CC1 do in these assays?
ALR inh: -4.8; SUMO HTRF inh: 18.7; Efflux pump inh: -0.1; PABP FP inh: -1.4; eIF4H inh: 8.9; PABP1 MLLE inh: 0.7

What do the screens show for `C/C=C/C(=O)OCC(=O)Nc1cc(-c2cc(C)c(C)cc2C)nn1-c1ccccc1`?
ALR inh: 4.2; SUMO HTRF inh: -43.4; Efflux pump inh: 0.3; PABP FP inh: -6.4; eIF4H inh: 3.7; PABP1 MLLE inh: -8.4

What do the screens show for `COc1ccc(N/N=C(/C#N)S(=O)(=O)c2nsc(C)c2C#N)cc1`?
ALR inh: 97.9*; SUMO HTRF inh: 0.3; Efflux pump inh: 0.1; PABP FP inh: 20.1; eIF4H inh: 4.2; PABP1 MLLE inh: 1.2
